Source: PubChem BioAssay (EPA / NIEHS)
Active and inactive are the calls of the source. The calls were made as follows: active = hit-call score of the fitted dose curve at least 0.9, where 1 is the maximum; inactive = score below 0.9.

Read-out: TIMP metallopeptidase inhibitor 2 (TIMP2), TIMP2 (gene 7077)
Assay: BSK_KF3CT_TIMP2: BioMAP Diversity Plus: KF3CT Assay for TIMP metallopeptidase inhibitor 2 (TIMP2) Biomarker Activity (AID 2283071)
Conditions: primary human keratinocytes with fibroblasts; actives raise or lower the signal
Experimental: BSK_KF3CT is a cell-based, multiplexed-readout assay that uses keratinocytes and foreskin fibroblasts, a human skin primary cell co-culture, with measurements taken at 24 hours after chemical dosing in a 96-well plate.BSK_KF3CT_TIMP2 is an assay component measured in the BSK_KF3CT assay. It measures TIMP-2 antibody related to regulation of gene expression using ELISA technology.Data from the assay component BSK_KF3CT_TIMP2 was analyzed into 1 assay endpoint. This assay endpoint, BSK_KF3CT_TIMP2, was analyzed with bidirectional fitting relative to DMSO as the negative control and baseline of activity. Using a type of binding reporter, gain or loss-of-signal activity can be used to understand changes in the signaling as they relate to the gene TIMP2. Furthermore, this assay endpoint can be referred to as a primary readout, because this assay has produced multiple assay endpoints where this one serves a signaling function. To generalize the intended target to other relatable targets, this assay endpoint is annotated to the protease inhibitor intended target family, where the subfamily is metalloproteinase inhibitor.
The levels of cell surface (or secreted, indicated by the prefix "s") biomarker endpoints were measured by ELISA. Overt cytotoxicity to cells in confluent adherent cultures (all systems other than the BT system) was assessed by measuring total protein levels using sulforhodamine B (SRB) staining in parallel cultures at the time of biomarker measurements, indicated as SRB endpoints. For proliferation assays for adherent cell types, individual cell types are cultured at sub-confluence and relative cell numbers quantified by SRB staining at time points optimized for each system (48 h: 3C and CASM3C systems; 72 h: BT and HDF3CGF systems; 96 h: SAg system). SRB was performed by staining cells with 0.1% SRB after fixation with 10% TCA and reading wells at 560 nm.Viability and proliferation of PBMC (T cells) was quantified by Alamar Blue reduction for the SAg and BT systems. For PBMC viability (referred to as PBMC Cytotoxicity within the assay endpoint names), cells were plated (75,000/well in a 96-well plate) and then chemical samples added for 1 h before addition of activators, SEB and TSST-1 (20 ng/mL final concentration each). Cells were incubated for 90 h. Then, Alamar Blue (20 uL/well) (Invitrogen, Cat DAL1100) was added for 6 h, and the plates were read with a fluorescence microplate reader at 546/580 nm (excitation/emission). For PBMC proliferation, cells were plated and activated as above but incubated for only 16 h prior to addition of Alamar Blue. Plates were read after 6 h.

SMILES	outcome	AC50
Cc1oc(-c2ccccc2)nc1CCOc1cccc2c1ccn2CCC(=O)O	inactive	
CCCCCCCCCCCCCCCC	inactive	
C=CCOC(=O)c1ccccc1C(=O)OCC=C	inactive	
Cc1ccc(C(C)C)c(O)c1	inactive	
Clc1cc(Cl)c(Cl)cc1Cl	inactive	
CN1CCN(Cc2cc(-c3ccc4[nH]c(=O)oc4c3)co2)[C@@H](c2ccc(F)cc2)C1	inactive	
CC(C)c1ccc(C(=O)N=C(N)N)cc1S(C)(=O)=O	inactive	
CNC(=O)[C@H]1O[C@@H](n2cnc3c(NCc4cc(Cl)ccc4OCc4cc(C)no4)ncnc32)[C@H](O)[C@@H]1N	inactive	
COCCOC[C@H](CC1(C(=O)NC2CCC(C(=O)O)CC2)CCCC1)C(=O)Oc1ccc2c(c1)CCC2 (stereo not given in full)	inactive	
COC(=O)c1ccc(O)cc1	inactive	
NCCO	inactive	
CCCCCCCC=O	inactive	
CCCCOC(=O)CCCCCCCCC(=O)OCCCC	inactive	
NCC1(Cc2noc(=O)[nH]2)CCCCC1	inactive	
CCCCCCCCCCC	inactive	
Cc1ccc(C)c(C)c1	inactive	
CCOc1ccc2c(c1)C(C)=CC(C)(C)N2	inactive	
Cc1nc(-c2ccc3c(c2)CCN(CCC2CCC(NC(=O)/C=C/c4ccc(F)cc4)CC2)CC3)no1 (stereo not given)	inactive	
CN1CCCC1=O	inactive	
CCCCCCCCCCCCCO		34.1 µM (active)

SMILES	outcome	AC50
Nc1nc(N)c2nc(CNc3ccc(C(=O)N[C@@H](CCC(=O)O)C(=O)O)cc3)cnc2n1	inactive	
O=c1c(O)c(-c2ccc(O)c(O)c2)oc2cc(O)cc(O)c12		20 µM (active)
CCCCCCC(=O)OCC	inactive	
O=[N+]([O-])C(CO)(CO)CO	inactive	
c1cc(-c2ccncc2)ccn1	inactive	
Cc1c(C(=O)O)c(O)cc2c1C(=O)c1c(O)c([C@@H]3O[C@H](CO)[C@@H](O)[C@H](O)[C@H]3O)c(O)c(O)c1C2=O	inactive	
Cc1cccc([N+](=O)[O-])c1C	inactive	
O=C(O)CCCCC(=O)O	inactive	
CCCCCC(=O)O	inactive	
Oc1ccc2ccccc2c1N=Nc1ccccc1		3.97 µM (active)
CNCc1cc(F)ccc1Oc1ccc(Cl)c(Cl)c1	inactive	
Cc1nc(C)nc(N2C[C@@H](C)N(c3ccnc([C@@H](C)O)n3)[C@@H](C)C2)n1	inactive	
O=c1[nH]cc(F)c(=O)[nH]1	inactive	
Cc1ccc(C)c(O)c1C	inactive	
COc1ccc2c(c1)c(CC(=O)O)c(C)n2C(=O)c1ccc(Cl)cc1	inactive	
Cc1ccc(N(C)C)cc1	inactive	
CCCCCCOCCO	inactive	
Cc1cccc(C)c1O	inactive	
Nc1ccc2c(c1)C(=O)c1ccccc1C2=O	inactive	
CC(C)(C)c1cc(O)c(C(C)(C)C)cc1O	inactive	
